Test results taken from ChEMBL document CHEMBL1961873, “Compounds: GSK PKIS; Assays: Nanosyn kinase panel” (2012).

target: Protein kinase C gamma type (Homo sapiens) (UniProt P05129); settings: at 0.1 µM
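Also: values are mean percent inhibition of PKC gamma.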

Row | SMILES | inhibition [%]
1 | C[C@@H](Oc1cc(-n2cnc3ccc(OC[C@@H](O)CO)cc32)sc1C(N)=O)c1ccccc1Cl | -1.57
2 | OCc1ccc(-c2nc(-c3ccccn3)c(-c3ccc4c(c3)OCO4)[nH]2)cc1 | 1.49
3 | Cc1ccc(NC(=O)CC2CC2)cc1-c1ccc(C(=O)NCC2CC2)cc1 | 2.09
4 | COc1ccc(-c2nn3ncccc3c2-c2ccnc(Nc3cccc(C(F)(F)F)c3)n2)cc1 | 2.97
5 | Cc1ccc2c(c1)/C(=N/Nc1ccc(S(N)(=O)=O)cc1)C(=O)N2 | -1.71
6 | COc1cc(/C=N/Nc2ncnc3c2cnn3C(C)C)ccc1O | -1.82
7 | NS(=O)(=O)c1ccc(NC=C2C(=O)Nc3ccc4ncsc4c32)cc1 | 3.84
8 | COc1cc(Nc2nccc(-c3cnn4ncccc34)n2)cc(OC)c1 | 0.71
9 | CCS(=O)(=O)c1ccc(OC)c(Nc2nccc(N(C)c3ccc4c(C)n[nH]c4c3)n2)c1 | 0.63
10 | Cc1ccc(Nc2ccnc(Nc3cccc(C(N)=O)c3)n2)cc1O | 4.85
11 | CS(=O)(=O)Nc1cccc(-c2ccc3c(NC(=O)C4CC4)n[nH]c3c2)c1 | 1.6
12 | NS(=O)(=O)c1ccc(Nc2cc(-c3cccc(O)c3)n[nH]2)cc1 | 2.3
13 | COC(=O)c1cncc(/C=C/c2c(C)cc(O)cc2C)c1 | 6.64
14 | COc1cc2ncnc(Nc3ccc(C)c(O)c3)c2cc1OC | 2.11
15 | COC(=O)Nc1nc2cc(Oc3ccc(NC(=O)Nc4cccc(Br)c4)cc3)ccc2[nH]1 | -0.79
16 | [O-][S+]1CCN(Cc2ccc(-c3ccc4ncnc(Nc5ccc(OCc6ccccc6)c(Cl)c5)c4c3)o2)CC1 | -0.93
17 | COc1cc2ncn(-c3cc(OCc4ccccc4S(C)(=O)=O)c(C#N)s3)c2cc1OC | 1.77
